The record followed here is the supplement of paper PMC10681739.
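Also: Full-length recombinant human ETS1 or RUNX1 bound to double-stranded 36-bp genomic probes on microarrays, detected by protein-specific primary antibody and Alexa488 secondary, spot fluorescence as median of four replicate spots.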

Chain of RUNX1 (Q01196 whole entry): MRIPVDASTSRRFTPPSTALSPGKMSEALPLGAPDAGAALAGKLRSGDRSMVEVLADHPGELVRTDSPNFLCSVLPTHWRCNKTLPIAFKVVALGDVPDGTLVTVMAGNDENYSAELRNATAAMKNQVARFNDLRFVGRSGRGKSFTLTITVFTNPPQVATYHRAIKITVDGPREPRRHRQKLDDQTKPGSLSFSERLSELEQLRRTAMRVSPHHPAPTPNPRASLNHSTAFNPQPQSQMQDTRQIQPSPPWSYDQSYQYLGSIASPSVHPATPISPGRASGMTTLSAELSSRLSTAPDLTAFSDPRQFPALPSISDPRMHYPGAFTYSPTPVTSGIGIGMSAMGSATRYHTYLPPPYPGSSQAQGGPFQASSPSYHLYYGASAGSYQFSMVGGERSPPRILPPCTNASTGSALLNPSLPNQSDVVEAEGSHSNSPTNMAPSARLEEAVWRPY

This assay has as its target RUNX1 (UniProt Q01196). The assay can be described thus: RUNX1 binding intensity (PBM fluorescence) in presence of ETS1, normalised to RUNX1-only experiment (arbitrary fluorescence units); higher = stronger binding. The following applies: RUNX1 concentration 2 nM; ETS1 concentration 25 nM. On the procedure:
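Cooperative gcPBM on 36-bp genomic probes with neighbouring ETS1 and RUNX1 sites. Recombinant human RUNX1 (2 nM) was incubated alone or with ETS1 (25 nM) and detected with anti-RUNX1 antibody plus Alexa488 secondary. Values are medians over 4 replicate spots; the RUNX1+ETS1 data were normalised to the RUNX1-only data. The probes sit in constant array flanks that are not printed.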
For the sequence GCGCCGGTGACGGAAGTGCGGTGTTGAGCGCCGGCG, the RUNX1 binding intensity stood at 1300.

On to GAGGCGACCCACATCCGCTGTGCGGGGGCAACTGCA, for which the RUNX1 binding intensity worked out at 6600.

For the sequence CTTTGTTGAAAAGGATGTGGTCATCTGATCTTGCTG, the RUNX1 binding intensity was 2000.

Regarding GGACAAAACATCATAGGAAGTGGGTTTTGGGGTGAG, the RUNX1 binding intensity was found to be 914.

Regarding AGTGTCCGCCGCTTCCTGGTTGCGGGTCAGCGCCCA, the RUNX1 binding intensity was 2690.

Take TCATTTCCTCTGGTGTTATTGTGTTGTGGTTTTAAG: the RUNX1 binding intensity is 3040.

For TATTCATGACATCCTGTCGGGCTTGTGGGCTGCGTA, the RUNX1 binding intensity was determined as 1430.

AACAACTGACCGGACAGAACACAGCCACAAAACACG: the RUNX1 binding intensity turned out to be 928.

With CCCAGGCTTCCGGGTTGAATATGTGGGCTGAGGCGA, the RUNX1 binding intensity is 1420.

As to GAAGGTTGTAGAGGAAGTGGTTTGTTCTTCCTCCTG, the RUNX1 binding intensity turned out to be 1640.

For the sequence CAAGAGGAACCGGAACTTTGGAAACCACATTCTTAT, the RUNX1 binding intensity was found to be 1480.

With CAGCTCTCTCGCTTCCTGTGGTGTAAACATGAAGCA, the RUNX1 binding intensity turned out to be 1500.

Consider CAGACAGGAGGCGGATGTGGGTGGCGCAGAATGAGC, for which the RUNX1 binding intensity was found to be 1920.

TTTGAGCGGGCAGGATGTGGTGACAATGATACTGCA: the RUNX1 binding intensity was determined as 2370.

Regarding GTCGTCCCGGAAACCGGGATGCGGTTATCAGAGCGA, the RUNX1 binding intensity amounted to 3180.

For the sequence ATGTACATAGATACAGGATGTGGGTTTGTTACAAAG, the RUNX1 binding intensity came to 3400.

On to TGACATTTCCGGCCCCACCTCGGCCCGCAGCGCCGC, for which the RUNX1 binding intensity amounted to 2320.

On to TCGTGTTCTCTTCCGTTCTGTGGTAGCTTTTTGGTA, for which the RUNX1 binding intensity was found to be 1870.

On to CTGAAAAACCGGAAGTGGGTGGTTTGAAACGTAAAT, for which the RUNX1 binding intensity was found to be 4130.
